The list is not random: actives were taken first. Their share in the collection is about 2%.
NadD inh: inhibitors of S. aureus NadD, primary screen, biochemical, colorimetric, uHTS. Nicotinate-nucleotide adenylyltransferase NadD (Staphylococcus aureus N315). actives 0.78% (n = 360,000). inhibition, % at 20 µM. purified NadD enzyme, colorimetric absorbance read-out; in the data active means inhibition above about 26%
ARNT-TACC3 inh: disruptors of ARNT/TACC3 protein interaction, primary screen, biochemical, AlphaScreen, single concentration. actives 0.66% (n = 390,000). AID 623870, 2012. Transforming acidic coiled-coil-containing protein 3 (Homo sapiens), Q9Y6A5. AlphaScreen His-ARNT PAS-B/GST-TACC3 binding, luminescence; TACC3 fragment carries E629A point mutation. inhibition, % at 9.99 µM;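 active means mean inhibition of replicates at least 50% and at least half of replicates each reaching 50%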;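 further: 0% = complete ARNT plus TACC3 wells and 100% = ARNT alone without TACC3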
DAGLB inh: DAGLB lipase inhibitors, primary screen, biochemical, fluorescence, HTS; HEK293T DAGLB membrane lysate, EnzChek fluorogenic substrate; inhibition, % at 5.17 µM; actives 0.059% (n = 340,000); in the data active means inhibition above about 34%;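 further: 0% = enzyme with vehicle and 100% = wells lacking enzyme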
Neddylation inh: inhibitors of cullin neddylation, primary screen, biochemical, TR-FRET, uHTS, NAE and Ubc12 | AID 651699, 2012 | NEDD8-conjugating enzyme Ubc12 (Homo sapiens) + NEDD8-activating enzyme E1 regulatory … | actives 0.58% (n = 360,000) | inhibition, % at 25 µM; in the data active means inhibition above about 36%
Target sequence (P61081 whole entry, looked up): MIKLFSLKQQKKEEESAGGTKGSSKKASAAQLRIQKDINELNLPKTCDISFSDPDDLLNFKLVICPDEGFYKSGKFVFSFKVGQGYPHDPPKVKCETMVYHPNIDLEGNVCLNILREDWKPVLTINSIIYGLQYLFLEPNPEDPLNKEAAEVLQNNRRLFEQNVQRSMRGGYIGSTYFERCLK
Target sequence (Q13564 whole entry, looked up): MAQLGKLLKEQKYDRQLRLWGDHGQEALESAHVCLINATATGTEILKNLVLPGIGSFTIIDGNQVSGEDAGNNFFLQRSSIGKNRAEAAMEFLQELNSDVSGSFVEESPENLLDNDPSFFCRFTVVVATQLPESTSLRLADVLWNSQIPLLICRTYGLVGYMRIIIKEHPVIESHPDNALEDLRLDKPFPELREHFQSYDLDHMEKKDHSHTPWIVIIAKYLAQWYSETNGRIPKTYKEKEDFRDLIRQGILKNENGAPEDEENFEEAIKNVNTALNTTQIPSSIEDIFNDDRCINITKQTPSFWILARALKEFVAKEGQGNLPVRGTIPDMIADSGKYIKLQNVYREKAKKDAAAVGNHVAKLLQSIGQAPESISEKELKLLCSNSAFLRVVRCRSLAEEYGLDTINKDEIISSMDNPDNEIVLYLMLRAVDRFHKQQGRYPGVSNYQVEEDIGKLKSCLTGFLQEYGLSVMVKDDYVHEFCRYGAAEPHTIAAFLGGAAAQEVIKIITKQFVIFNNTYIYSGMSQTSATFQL
HGIII-sPLA2 inh: human group III sPLA2 inhibitors, primary screen, biochemical, QFRET, BODIPY PC-A2 liposome substrate; Group 3 secretory phospholipase A2 (Homo sapiens), Q9NZ20; actives 0.56% (n = 370,000); AID 743126, 2013; inhibition, % at 12.2 µM; QFRET BODIPY PC-A2 liposome hydrolysis, fluorescence;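 active means inhibition above mean plus 3 SD of compounds lying within the high and low control bounds, cut at about 19% in these data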;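 further: 0% = median of test compound wells and 100% = no enzyme DMSO wells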
ARNT Alpha ctr-1: AlphaScreen signal interference compounds, dose response, artefact control for ARNT-TACC3 interaction inhibitor project, biochemical, luminescence, cherry-pick. shares compounds with ARNT-TACC3 inh. His-ARNT PASB-GST AlphaScreen artifact counter-screen. AC50, µM (series often up to 68 µM), without a hit: at the highest dose activity change, negative = signal decrease. actives 50% (n = 1,200). AID 651705, 2012;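 active means every separate test run was called active for a drop in luminescence, with AC50 within twice the top valid dose, actives reach about 71 µM in these data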
ARNT Alpha ctr-2: AlphaScreen signal interference by compounds, dose response, artefact control for ARNT/TACC3 disruptor project, biochemical, dual-tagged ARNT, dry powder | shares compounds with ARNT-TACC3 inh | Dual-tagged His-ARNT PASB-GST AlphaScreen artifact counter-screen | AC50, µM | actives 70% (n = 45);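 active means luminescence drop, with half-maximal potency fitted within twice the sample's top valid dose, cut at about 70 µM in these data; inactive means the rest, including signal moving the wrong way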
Active calls of the source: *; x = no result given; [ ] = another dose, or the depositor's remark.

SMILES	NadD inh	ARNT-TACC3 inh	DAGLB inh	Neddylation inh	HGIII-sPLA2 inh	ARNT Alpha ctr-1	others
Cc1nc(SCC(=O)NCc2ccco2)c2c3c(sc2n1)CCCC3	10.1	-4.0	-15.8	-36.8	-2.9	x
C[C@H](CO)N1C[C@H](C)[C@@H](CN(C)S(=O)(=O)c2ccc(F)cc2)Oc2ccc(NC(=O)CCN3CCOCC3)cc2CC1=O	x	6.8	x	x	x	x
C[C@@H]1CCCCO[C@@H](CN(C)S(=O)(=O)c2ccc(Cl)cc2)[C@H](C)CN([C@@H](C)CO)C(=O)c2cc(NC(=O)c3ccncc3)ccc2O1	x	3.3	x	x	x	x
COc1ccccc1C#Cc1ccc2c(c1)O[C@@H](CN(C)Cc1ccccc1)[C@@H](C)CN([C@H](C)CO)S2(=O)=O	x	10.8	x	x	x	x
CN1CCN(C(c2ccccn2)c2cc(Cl)c3cccnc3c2O)CC1 (configuration not stated)	-1.4	51.7*	4.5	8.2	10.3	21.3µM*
C#CCOCCOCCOCCNc1nc(N2CCN(C(=O)[C@H](CCCCN)n3cc([C@@H](N)CC(N)=O)nn3)CC2)nc(N2CCN(C(=O)[C@H](CCCCN)n3cc([C@@H](N)CC(N)=O)nn3)CC2)n1	4.0	59.8*	-2.6	-14.5	3.4	-2.7%
COc1ccc(C)cc1NC(=O)CSc1ccc(-c2ccccn2)nn1	1.9	54.0*	-0.7	-1.1	8.2	18.5µM*
CC(=O)N(C)C[C@H]1[C@H](c2ccc(C3=CCCC3)cc2)[C@H](CO)N1CC1CC1	x	1.1	x	x	x	x
COc1cccc(-c2ccc3c(c2)[C@@H]2[C@@H](CCN2S(=O)(=O)c2cccc(OC)c2)[C@H](CO)N3)c1	x	-3.7	x	x	x	x
CN(C)C(=O)C[C@H]1CC[C@@H](NC(=O)NC2CCCC2)[C@@H](CO)O1	x	2.4	x	x	x	x
Cc1ccc(-n2nc3ccc(N)cc3n2)cc1	1.7	x	-3.7	x	1.9	x
C/C(=N\NS(=O)(=O)c1ccc(C(C)(C)C)cc1)c1ccccc1	-0.5	7.8	-2.7	4.5	-7.1	x
CCOC(=O)c1sc2nc[nH]c(=O)c2c1C	-5.0	4.5	-0.8	3.6	2.3	x
Cc1c(NC(=O)c2cccnc2C(=O)O)cccc1C(=O)O	-1.3	33.6*	2.8	9.0	3.5	3.5%
CO[C@@H]1CN(C)C(=O)c2ccc(NC(=O)C3CC3)cc2OC[C@H](C)N(C(=O)C2CCOCC2)C[C@@H]1C	x	-0.5	x	x	x	x
Cn1c(CNc2ccccc2O)nc2ccccc21	1.1	66.9*	1.3	-6.0	-6.5	-31.9%
O=C(NCCCn1ccnc1)C(=O)NCC1OCCN1S(=O)(=O)c1ccc(Cl)cc1 (configuration not stated)	-0.8	57.5*	2.2	4.0	-2.8	70.1µM*
C#CCOCCOCCOCCNc1nc(N2CCN(C(=O)[C@H](CCCCN)n3cc([C@@H](N)CO)nn3)CC2)nc(N2CCN(C(=O)[C@H](Cc3ccc(O)cc3)n3cc([C@@H](N)CC(C)C)nn3)CC2)n1	-11.5	38.2*	-0.1	-16.5	17.5	-17.4%
COc1ccc(NC(=O)Nc2ccc3c(c2)C(=O)N([C@H](C)CO)C[C@H](C)[C@H](CN(C)C(=O)Nc2c(C)noc2C)OCCCC[C@H](C)O3)cc1	x	3.0	x	x	x	x
CCn1c(-c2ccccc2)c[nH]c1=S	-3.3	0.2	1.5	24.2	6.7	x
CCS(=O)(=O)N[C@@H]1C=C[C@H](CC(=O)NC2Cc3ccccc3C2)O[C@H]1CO	x	4.0	x	x	x	x
O=C1c2cccnc2C(=O)N1Cc1ccc(S(=O)(=O)NCc2ccco2)s1	4.7	56.8*	5.3	-29.5	-0.1	-8.0%
COc1ccc(C(=O)N2CCN(c3ccc(N4CCOCC4)nn3)CC2)cc1OC	-3.8	-8.7	-1.5	x	6.5	x
NNc1nnc(-c2ccccc2)c(-c2ccccc2)n1	10.3	52.3*	0.8	-17.1	6.8	50.5µM*
O=C(CSc1ccc(-c2ccccn2)nn1)NC1CCCCC1	-4.5	54.9*	2.4	11.9	7.0	25.6µM*	ARNT Alpha ctr-2=19.8*
SMILES	NadD inh	ARNT-TACC3 inh	DAGLB inh	Neddylation inh	HGIII-sPLA2 inh	ARNT Alpha ctr-1	others
COC(=O)Cc1cc(=O)n(-c2nc3ccccc3[nH]2)[nH]1	-3.8	61.9*	0.8	-2.3	-0.3	60.2µM*	ARNT Alpha ctr-2=37.8*
O=C(C[C@@H]1CC[C@H]2[C@@H](COC[C@H](O)CN2Cc2cc(F)cc(F)c2)O1)NC1CCC1	x	5.4	x	x	x	x
C[C@H](CO)N1C[C@H](C)[C@@H](CN(C)S(=O)(=O)c2cn(C)cn2)Oc2ccc(NC(=O)C3CCCCC3)cc2CC1=O	x	4.8	x	x	x	x
O=S(=O)(N[C@@H]1CC[C@H](CCn2cc(-c3ccccn3)nn2)O[C@H]1CO)c1cccc(Cl)c1	x	68.7*	x	x	x	34µM*
CC(C)C#Cc1ccc2c(c1)O[C@@H](CN(C)C(=O)CN(C)C)[C@@H](C)CN([C@@H](C)CO)S2(=O)=O	x	99.5*	x	x	x	-13.0%[38 µM]
C[C@@H]1CN([C@H](C)CO)C(=O)c2cccc(NC(=O)Nc3ccccc3)c2O[C@@H]1CN(C)Cc1ccccc1	x	-15.2	x	x	x	x
O=C(C1CCCC1)N1CCCCN2[C@H](C1)[C@H](c1ccc(C#CC3CC3)cc1)[C@@H]2CO	x	-3.5	x	x	x	x
O=C(CNCc1ccccn1)Nc1ccc([N+](=O)[O-])cc1C(=O)Nc1ccccc1F	11.7	61.9*	1.4	-35.2	1.6	28.2µM*
C[C@H](O)C#Cc1ccc([C@@H]2[C@@H](CO)N3CCCCN(CC4CCOCC4)C[C@H]23)cc1	x	-6.0	x	x	x	x
CC1=NN(c2ccc(S(=O)(=O)O)cc2Cl)C(=O)C1	0.2	34.3	-1.0	8.7	-0.8	x
COCc1cc(CN2CCN(C)CC2)c(O)c2ncccc12	-2.9	66.6*	-2.7	-6.7	-8.3	10.1µM*
Oc1c(C(c2ccccc2Cl)N2CCCC2)ccc2cccnc12 (configuration not stated)	3.6	74.3*	4.3	29.1	16.4	8.37µM*
CCOC(=O)C1CCN(S(=O)(=O)c2ccc(OC)c(OC)c2)CC1	-1.6	-6.2	1.2	4.6	3.2	x
COc1cc(NC(=O)CSc2ccc(-c3ccccn3)nn2)cc(OC)c1	0.8	58.5*	-1.1	-19.6	-18.6	11.3µM*
Cc1c(CCC(=O)O)c(=O)oc2c(C)c3occ(-c4ccc(Br)cc4)c3cc12	18.5	55.6*	4.6	-42.5	10.6	51.9µM*
O=C(CSc1ccc(-c2ccccn2)nn1)NCc1ccc(F)cc1	-1.4	54.7*	0.8	-9.2	1.6	29µM*
